# Where “and” joins values, the source holds several entries; their conditions need not be identical. Identical values can stand only once. Over roughly 2,900 compounds, “NF-kB SEAP reporter activity, fold change vs agonist alone” has its median near 0.99; the highest 2% begin near 2.6. The list comes from a sample in which the highest values are over-represented; it also holds similar structures and randomly drawn compounds.
# Legend:
# [1] = tested on: RAW-Dual; test: NF-kB SEAP reporter activity, fold change vs agonist alone; higher = enhanced NF-kB activity
# Summary of the method: (§1)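 RAW-Dual macrophages (50,000 cells/well in DMEM, 384-well plates) received 50 nL of library stock by pin tool, then a PRR agonist 1 h later, and were kept at 37 °C, 5% CO2. After 20 hours, supernatant was read for IRF by QuantiLuc luminescence and for NF-κB by QuantiBlue absorbance at 620 nm. Reporter activity is fold change over agonist-alone wells. Cytotoxic wells had IncuCyte confluency below 70% of agonist controls in both mask sets.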
# [2] = tested on: RAW-Dual; test: NF-kB SEAP reporter activity, fold change vs agonist alone; cytotoxicity flag (confluency mask): not cytotoxic; higher = enhanced NF-kB activity
# Summary of the method: as §1
# [3] = tested on: RAW-Dual; test: NF-kB SEAP reporter activity, fold change vs agonist alone; cytotoxicity flag (confluency mask): cytotoxic (confluency <70% of control); higher = enhanced NF-kB activity
# Summary of the method: as §1
# [4] = library stock concentration (final ~1000-fold dilution): 10 mM, cytotoxicity flag (confluency mask): not cytotoxic, agonist: Imiquimod (TLR7) […]
# [5] = library stock concentration (final ~1000-fold dilution): 10 mM, cytotoxicity flag (confluency mask): not cytotoxic, agonist: MPLA (TLR4) […]
# [6] = agonist: ODN 1826 (TLR9) 0.5 ug/mL
# [7] = agonist: Pam2CSK4 (TLR2/6) 0.1 ug/mL
# [8] = agonist: Pam3CSK4 (TLR2/1) 0.1 ug/mL
smiles,measurement,setting,value
Cc1nc(NC(=O)N2CCCC2C(N)=O)sc1-c1csc(C(C)(C)C)n1 (stereo unspecified),NF-kB SEAP reporter activity,[1]; [4],1.01
same,NF-kB SEAP reporter activity,[1]; [5],0.941
Cc1nc(NC(=O)N2CCCC2C(N)=O)sc1-c1csc(C(C)(C)C)n1 (stereo unspecified) (library stock concentration (final ~1000-fold dilution): 10 mM),NF-kB SEAP reporter activity,[2]; agonist: LPS (TLR4) 0.1 ug/mL,0.881
same,NF-kB SEAP reporter activity,[2]; [6],1.41
same,NF-kB SEAP reporter activity,[2]; [7],1.32
same,NF-kB SEAP reporter activity,[2]; [8],1
CC(C)N(CCCNC(=O)Nc1ccc(C(C)(C)C)cc1)CC1OC(n2ccc3c(N)ncnc32)C(O)C1O (stereo unspecified) (library stock concentration (final ~1000-fold dilution): 10 mM),NF-kB SEAP reporter activity,[2]; agonist: LPS (TLR4) 0.1 ug/mL,0.953
same,NF-kB SEAP reporter activity,[2]; [6],1.05
same,NF-kB SEAP reporter activity,[2]; [7],0.991
same,NF-kB SEAP reporter activity,[2]; [8],1.14
CC(C)N(CCCNC(=O)Nc1ccc(C(C)(C)C)cc1)CC1OC(n2ccc3c(N)ncnc32)C(O)C1O (stereo unspecified),NF-kB SEAP reporter activity,[1]; [4],1.02
same,NF-kB SEAP reporter activity,[1]; [5],0.984
C=C(C)C1CCC2(C(=O)O)CCC3(C)C(CCC4C5(C)CCC(O)C(C)(C)C5CCC43C)C12 (stereo unspecified),NF-kB SEAP reporter activity,[1]; [4],1.04
same,NF-kB SEAP reporter activity,[1]; [5],1.1
C=C(C)C1CCC2(C(=O)O)CCC3(C)C(CCC4C5(C)CCC(O)C(C)(C)C5CCC43C)C12 (stereo unspecified) (library stock concentration (final ~1000-fold dilution): 10 mM),NF-kB SEAP reporter activity,[2]; agonist: LPS (TLR4) 0.1 ug/mL,1.45
same,NF-kB SEAP reporter activity,[2]; [6],0.913
same,NF-kB SEAP reporter activity,[2]; [7],0.832
same,NF-kB SEAP reporter activity,[2]; [8],1.14
CN1CCc2cc(Nc3ncc(C4CC4)c(NCCCNC(=O)C4CCC4)n3)ccc2C1 (library stock concentration (final ~1000-fold dilution): 10 mM),NF-kB SEAP reporter activity,[3]; agonist: LPS (TLR4) 0.1 ug/mL,0.23
same,NF-kB SEAP reporter activity,[3]; [6],0.207
same,NF-kB SEAP reporter activity,[3]; [7],0.0969
same,NF-kB SEAP reporter activity,[3]; [8],0.211
O=C(NCCCNc1nc(Nc2cccc(NC(=O)N3CCCC3)c2)ncc1I)c1cccs1 (library stock concentration (final ~1000-fold dilution): 10 mM),NF-kB SEAP reporter activity,[3]; agonist: LPS (TLR4) 0.1 ug/mL,0.329 and 0.35
same,NF-kB SEAP reporter activity,[3]; [6],0.729 and 1.48
same,NF-kB SEAP reporter activity,[3]; [7],0.0917 and 0.128
same,NF-kB SEAP reporter activity,[3]; [8],0.252 and 0.376
O=C(NCCCNc1nc(Nc2cccc(CN3CCOCC3)c2)ncc1C1CC1)C1CCC1 (library stock concentration (final ~1000-fold dilution): 10 mM),NF-kB SEAP reporter activity,[2]; agonist: LPS (TLR4) 0.1 ug/mL,2.49 and 3.77
same,NF-kB SEAP reporter activity,[2]; [6],0.595 and 0.333
same,NF-kB SEAP reporter activity,[2]; [7],2.26 and 2.33
same,NF-kB SEAP reporter activity,[2]; [8],4.25 and 3.71
CN1CCc2cc(Nc3ncc(C4CC4)c(NCCCNC(=O)C4CCC4)n3)ccc2C1,NF-kB SEAP reporter activity,"[1]; library stock concentration (final ~1000-fold dilution): 10 mM, cytotoxicity flag (confluency mask): cytotoxic (confluency <70% of control), agonist: Imiquimod (TLR7) […]",0.243
same,NF-kB SEAP reporter activity,"[1]; library stock concentration (final ~1000-fold dilution): 10 mM, cytotoxicity flag (confluency mask): cytotoxic (confluency <70% of control), agonist: MPLA (TLR4) […]",0.288
CC(C)(C)c1[nH]cnc1C=c1[nH]c(=O)c(=Cc2ccccc2)[nH]c1=O,NF-kB SEAP reporter activity,[1]; [4],2.47
same,NF-kB SEAP reporter activity,[1]; [5],2.5
O=c1[nH]cnc2ccccc12 (library stock concentration (final ~1000-fold dilution): 10 mM),NF-kB SEAP reporter activity,[2]; agonist: LPS (TLR4) 0.1 ug/mL,1.14
same,NF-kB SEAP reporter activity,[2]; [6],0.991
same,NF-kB SEAP reporter activity,[2]; [7],1.05
same,NF-kB SEAP reporter activity,[2]; [8],1.08
O=c1[nH]cnc2ccccc12,NF-kB SEAP reporter activity,[1]; [4],0.847
same,NF-kB SEAP reporter activity,[1]; [5],0.983
CC(C)(C)c1[nH]cnc1C=c1[nH]c(=O)c(=Cc2ccccc2)[nH]c1=O (library stock concentration (final ~1000-fold dilution): 10 mM),NF-kB SEAP reporter activity,[2]; agonist: LPS (TLR4) 0.1 ug/mL,6.1
same,NF-kB SEAP reporter activity,[2]; [6],3.37
same,NF-kB SEAP reporter activity,[2]; [7],2.02
same,NF-kB SEAP reporter activity,[2]; [8],2.3
O=C(Nc1ccc(O)c(C(=O)O)c1)c1cccc(NC(=O)c2ccco2)c1,NF-kB SEAP reporter activity,[1]; [4],0.942
same,NF-kB SEAP reporter activity,[1]; [5],0.969
O=C(Nc1ccc(O)c(C(=O)O)c1)c1cccc(NC(=O)c2ccco2)c1 (library stock concentration (final ~1000-fold dilution): 10 mM),NF-kB SEAP reporter activity,[2]; agonist: LPS (TLR4) 0.1 ug/mL,0.971
same,NF-kB SEAP reporter activity,[2]; [6],0.895
same,NF-kB SEAP reporter activity,[2]; [7],1.05
same,NF-kB SEAP reporter activity,[2]; [8],1.06
Cl.Cl.c1cc(-c2nc3ccc(OCCCN4CCCC4)cc3o2)ccc1OCCCN1CCCC1 (library stock concentration (final ~1000-fold dilution): 1 mM),NF-kB SEAP reporter activity,[2]; agonist: LPS (TLR4) 0.1 ug/mL,0.935
same,NF-kB SEAP reporter activity,[2]; [6],0.224
same,NF-kB SEAP reporter activity,[2]; [7],1.11
same,NF-kB SEAP reporter activity,[2]; [8],1.06
Cl.Cl.c1cc(-c2nc3ccc(OCCCN4CCCC4)cc3o2)ccc1OCCCN1CCCC1,NF-kB SEAP reporter activity,"[1]; library stock concentration (final ~1000-fold dilution): 1 mM, cytotoxicity flag (confluency mask): not cytotoxic, agonist: Imiquimod (TLR7) […]",1.27
same,NF-kB SEAP reporter activity,"[1]; library stock concentration (final ~1000-fold dilution): 1 mM, cytotoxicity flag (confluency mask): not cytotoxic, agonist: MPLA (TLR4) […]",1.08
COc1ccccc1C(=O)Nc1cc2c(cc1N1CCNCC1C)n(C)c(=O)n2C (stereo unspecified) (library stock concentration (final ~1000-fold dilution): 10 mM),NF-kB SEAP reporter activity,[2]; agonist: LPS (TLR4) 0.1 ug/mL,1.48
same,NF-kB SEAP reporter activity,[2]; [6],0.383
same,NF-kB SEAP reporter activity,[2]; [7],0.997
same,NF-kB SEAP reporter activity,[2]; [8],0.973
COc1ccccc1C(=O)Nc1cc2c(cc1N1CCNCC1C)n(C)c(=O)n2C (stereo unspecified),NF-kB SEAP reporter activity,[1]; [4],1.01
same,NF-kB SEAP reporter activity,[1]; [5],1.37
CCOC(=O)C(CCc1ccccc1)NC1CSC(c2cccs2)CN(CC(=O)O)C1=O.Cl (stereo unspecified),NF-kB SEAP reporter activity,[1]; [4],1.01
same,NF-kB SEAP reporter activity,[1]; [5],1.01
CCOC(=O)C(CCc1ccccc1)NC1CSC(c2cccs2)CN(CC(=O)O)C1=O.Cl (stereo unspecified) (library stock concentration (final ~1000-fold dilution): 10 mM),NF-kB SEAP reporter activity,[2]; agonist: LPS (TLR4) 0.1 ug/mL,0.869
same,NF-kB SEAP reporter activity,[2]; [6],1.04
same,NF-kB SEAP reporter activity,[2]; [7],0.946
same,NF-kB SEAP reporter activity,[2]; [8],1.15
NC(=O)c1ccc(-c2nc(-c3ccc4c(c3)OCCO4)c(-c3ccccn3)[nH]2)cc1 (library stock concentration (final ~1000-fold dilution): 10 mM),NF-kB SEAP reporter activity,[2]; agonist: LPS (TLR4) 0.1 ug/mL,1.81
same,NF-kB SEAP reporter activity,[2]; [6],1.29
same,NF-kB SEAP reporter activity,[2]; [7],1.25
same,NF-kB SEAP reporter activity,[2]; [8],0.913
NC(=O)c1ccc2[nH]c(-c3ccc(Oc4ccc(Cl)cc4)cc3)nc2c1 (library stock concentration (final ~1000-fold dilution): 10 mM),NF-kB SEAP reporter activity,[2]; agonist: LPS (TLR4) 0.1 ug/mL,1.71
same,NF-kB SEAP reporter activity,[2]; [6],1.59
same,NF-kB SEAP reporter activity,[2]; [7],2.1
same,NF-kB SEAP reporter activity,[2]; [8],3.55

# From the supplement of paper PMC10037445
